Measured values from PubChem BioAssay.
For part of these data: Results with a measured potency or affinity are listed apart. The source made the active and inactive calls.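 How the source made its calls, unless noted: active means primary screen hit whose calcium fluorescence ratio, in both repeats, exceeds the weak agonist control mean by 3 SD; inactive means the rest.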

Key:
[1] = test system: TRPC4 beta (transient receptor potential cation channel C4), mouse; assay: activators of mouse TRPC4 channel, confirmation, cell-based, Fluo4 calcium, HEK293 TRPC4beta/mu-opioid, duplicates, 10 µM (AID 2426;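 active means fluorescence ratio normalized to control raised more than 50% in primary screen plus both repeat runs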); settings: Fluo4 calcium fluorescence, at 10 µM; stronger effect = higher value
[2] = test system: transient receptor potential cation channel C4 beta (TRPC4), mouse; assay: activators of mouse TRPC4 channel, confirmation, cell-based, second round, Fluo4, HEK293 TRPC4beta/mu-opioid, 1 µM (AID 2461;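 active means primary screen active and over 50% activation in each of two duplicate runs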); settings: Fluo4 calcium fluorescence, at 1 µM; stronger effect = higher value
[3] = test system: TRPC4 (transient receptor potential cation channel C4 beta), mouse; assay: positive allosteric modulators of mouse TRPC4, confirmation, cell-based, second round, Fluo-4, HEK293 TRPC4beta/mu-opioid, 1 µM (AID 2554;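 active means primary screen hit whose fluorescence ratio, in both repeats, exceeds the weak agonist control mean by 3 SD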); settings: DAMGO EC20, Fluo-4 calcium flux, at 1 µM; stronger effect = higher value
[4] = test system: TRPC4 beta (transient receptor potential cation channel C4), mouse; assay: positive allosteric modulators of mouse TRPC4, confirmation, cell-based, Fluo-4, HEK293 TRPC4beta/mu-opioid (AID 2555); settings: DAMGO EC20, Fluo-4 calcium flux, at 10 µM; stronger effect = higher value
[5] = target: Short transient receptor potential channel 4 (Mus musculus) (UniProt Q9QUQ5); assay: inhibitors of mouse TRPC4 channel, confirmation, cell-based, Fluo4, HEK293 TRPC4beta/mu-opioid (AID 2636;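 active means calcium signal cut by more than 3 SD below the full-agonist control yet still positive, in both repeats and the earlier primary screen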); settings: DAMGO, Fluo4 calcium flux, at 10 µM; stronger effect = higher value
Sequence of Short transient receptor potential channel 4 (Mus musculus) (Q9QUQ5 whole entry, looked up): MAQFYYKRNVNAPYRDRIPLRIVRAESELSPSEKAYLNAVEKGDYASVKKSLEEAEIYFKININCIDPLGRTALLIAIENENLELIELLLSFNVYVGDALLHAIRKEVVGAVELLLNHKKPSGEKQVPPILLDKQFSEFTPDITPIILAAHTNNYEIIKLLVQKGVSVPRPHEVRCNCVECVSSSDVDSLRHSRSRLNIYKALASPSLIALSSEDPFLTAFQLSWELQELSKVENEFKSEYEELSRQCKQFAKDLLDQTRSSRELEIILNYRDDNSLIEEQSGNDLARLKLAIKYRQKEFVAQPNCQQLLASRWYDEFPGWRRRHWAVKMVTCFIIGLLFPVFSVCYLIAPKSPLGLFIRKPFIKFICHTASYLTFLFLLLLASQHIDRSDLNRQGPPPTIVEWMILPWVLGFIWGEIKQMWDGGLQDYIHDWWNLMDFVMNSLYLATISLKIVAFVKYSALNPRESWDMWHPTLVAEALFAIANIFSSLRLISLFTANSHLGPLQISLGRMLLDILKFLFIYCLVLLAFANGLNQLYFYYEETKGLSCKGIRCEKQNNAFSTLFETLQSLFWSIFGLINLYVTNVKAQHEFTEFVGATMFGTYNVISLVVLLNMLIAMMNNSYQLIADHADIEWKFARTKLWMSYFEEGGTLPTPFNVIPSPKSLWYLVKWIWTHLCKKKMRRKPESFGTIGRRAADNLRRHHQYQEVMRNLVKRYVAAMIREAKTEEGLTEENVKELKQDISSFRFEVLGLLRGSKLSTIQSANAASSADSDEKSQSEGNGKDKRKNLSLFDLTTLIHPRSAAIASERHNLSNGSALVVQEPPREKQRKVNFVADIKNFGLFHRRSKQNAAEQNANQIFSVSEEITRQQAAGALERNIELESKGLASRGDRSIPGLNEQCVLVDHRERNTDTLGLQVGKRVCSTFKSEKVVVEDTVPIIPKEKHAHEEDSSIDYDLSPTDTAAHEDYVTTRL

[6] = target: Short transient receptor potential channel 4 (Mus musculus) (UniProt Q9QUQ5); assay: inhibitors of mouse TRPC4 channel, confirmation, cell-based, second round, Fluo4, HEK293 TRPC4beta/mu-opioid, 1 µM (AID 2637;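 active means calcium signal ratio cut to more than 3 SD under the fully stimulated control mean yet still positive, in both repeats and the primary screen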); settings: Fluo4 calcium flux, DAMGO, at 1 µM; stronger effect = higher value
[7] = target: Short transient receptor potential channel 4 (Mus musculus) (UniProt Q9QUQ5); assay: mouse TRPC4 channel activators, dose response, cell-based, HEK293 TRPC4/mu-opioid, Fluo-4 calcium (AID 434937;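 active means primary screen activator hit with a dose response curve and TRPC4 channel activation at any tested dose; inactive means no activation, no dose response, or not a primary hit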)
[8] = target: Short transient receptor potential channel 4 (Mus musculus) (UniProt Q9QUQ5); assay: TRPC4 positive allosteric modulators, dose response, cell-based, HEK293 TRPC4/mu-opioid, Fluo-4 calcium, EC20 DAMGO (AID 434941;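 active means earlier screen potentiator hit that boosts the TRPC4 ion channel at some dose, with a dose response; inactive means no potentiation, no dose response, or not a prior hit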;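 further: calcium entry triggered by an EC20 dose of DAMGO at the co-expressed mu-opioid receptor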)
[9] = target: Short transient receptor potential channel 4 (Mus musculus) (UniProt Q9QUQ5); assay: mouse TRPC4 channel inhibitors, dose response, cell-based, HEK293 TRPC4/mu-opioid, Fluo-4 calcium (AID 434942;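 active means primary screen inhibitor hit that blocks the TRPC4 channel at some tested dose, yielding a dose curve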)
[10] = target: Short transient receptor potential channel 6 (Mus musculus) (UniProt Q61143); assay: inhibition of mouse TRPC6 channel, confirmation, selectivity assay for TRPC4 inhibitor project, cell-based, HEK293, membrane potential dye, duplicate (AID 434948;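 active means active in primary screen and both duplicates, each dropping signal beyond three positive-control SD with fluorescence still positive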); settings: HEK293 TRPC6, membrane potential dye fluorescence, at 10 µM, stimulated with maximal-effect acetylcholine; stronger effect = higher value
Sequence of Short transient receptor potential channel 6 (Mus musculus) (Q61143 whole entry, looked up): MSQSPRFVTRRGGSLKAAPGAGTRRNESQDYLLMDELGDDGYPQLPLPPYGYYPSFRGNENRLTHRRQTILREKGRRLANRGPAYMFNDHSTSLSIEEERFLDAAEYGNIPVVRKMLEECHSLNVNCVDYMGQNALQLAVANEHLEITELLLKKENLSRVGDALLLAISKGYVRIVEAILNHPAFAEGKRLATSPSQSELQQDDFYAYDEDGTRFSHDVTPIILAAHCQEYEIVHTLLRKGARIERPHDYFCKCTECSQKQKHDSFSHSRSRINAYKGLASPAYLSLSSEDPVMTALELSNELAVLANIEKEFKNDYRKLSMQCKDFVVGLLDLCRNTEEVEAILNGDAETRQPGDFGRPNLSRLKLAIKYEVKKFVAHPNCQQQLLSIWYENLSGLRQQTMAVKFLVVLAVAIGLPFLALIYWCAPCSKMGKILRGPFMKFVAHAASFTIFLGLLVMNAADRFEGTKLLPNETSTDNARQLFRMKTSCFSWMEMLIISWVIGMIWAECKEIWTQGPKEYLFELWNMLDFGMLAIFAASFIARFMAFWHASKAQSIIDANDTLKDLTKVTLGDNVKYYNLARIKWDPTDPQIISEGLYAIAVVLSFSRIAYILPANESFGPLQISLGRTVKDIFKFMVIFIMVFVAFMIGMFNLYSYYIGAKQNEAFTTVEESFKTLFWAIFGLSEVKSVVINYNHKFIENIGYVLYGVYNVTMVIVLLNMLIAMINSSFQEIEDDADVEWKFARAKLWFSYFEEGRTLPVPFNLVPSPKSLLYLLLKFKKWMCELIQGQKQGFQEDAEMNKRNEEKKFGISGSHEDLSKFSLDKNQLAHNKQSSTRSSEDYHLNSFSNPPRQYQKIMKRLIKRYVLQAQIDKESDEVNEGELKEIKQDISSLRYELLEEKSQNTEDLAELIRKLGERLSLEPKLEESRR

[11] = target: Short transient receptor potential channel 6 (Mus musculus) (UniProt Q61143); assay: activation of mouse TRPC6 channel, confirmation, selectivity assay for TRPC4 activator project, cell-based, HEK293, membrane potential dye, duplicate (AID 434950;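 active means membrane potential signal rise above negative control mean plus 3 SD in both duplicates, also active in the earlier TRPC4 screen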); settings: HEK293 TRPC6, membrane potential fluorescence, at 10 µM; stronger effect = higher value
[12] = target: Short transient receptor potential channel 6 (Mus musculus) (UniProt Q61143); assay: TRPC6 potentiation by TRPC4 potentiator hits, confirmation, selectivity assay for TRPC4 potentiator project, HEK293 cells, membrane potential dye, duplicate (AID 434952;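 active means compound raising the membrane signal above positive-control mean plus 3 SD in both repeats, and a primary screen hit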); settings: HEK293 TRPC6, membrane potential dye fluorescence, at 10 µM, maximal acetylcholine added after compound; stronger effect = higher value
[13] = target: Short transient receptor potential channel 4 (Mus musculus) (UniProt Q9QUQ5); assay: calcium flux activators in TRPC4/5HT1a cells, counter-screen for TRPC4 activator project, cell-based, second counter screen, HEK293 TRPC4/5HT1a, Fluo-4 (AID 434977;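 active means calcium signal rise above buffer-control mean plus 5 SD in both duplicates, and also a hit in the primary screen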); settings: Fluo-4 calcium flux, at 10 µM; stronger effect = higher value
[14] = calcium flux inhibitors in TRPC4/5HT1a cells, confirmation, counter-screen for TRPC4 inhibitor project, cell-based, second counter screen, HEK293 TRPC4/5HT1a, Fluo-4 (AID 434978;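 active means primary screen active whose calcium signal fell more than 3 SD beyond the full-serotonin control mean in both duplicate plates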;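 further: serotonin given first at submaximal then at maximal dose after compound preincubation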); settings: Fluo-4 calcium flux, at 10 µM, serotonin added to trigger calcium flux; stronger effect = higher value
[15] = test system: TRPC4 (mouse), co-expressed with 5HT1a in HEK293; assay: calcium flux potentiators in TRPC4/5HT1a cells, confirmation, counter-screen for TRPC4 potentiator project, cell-based, second counter screen, HEK293 TRPC4/5HT1a, Fluo-4 (AID 434979;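 active means signal rise over 3 SD above mean of control wells given weak agonist, in both repeats and first screen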); settings: Fluo-4 calcium flux, at 10 µM, serotonin added at its EC20 dose; stronger effect = higher value
[16] = calcium flux activation in mu-opioid HEK293 cells, confirmation, counter-screen for TRPC4 activator project, cell-based, HEK293 mu-opioid receptor line (AID 449723;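 active means hit in primary screen, with calcium signal over 5 SD above buffer well mean in both duplicates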;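 further: counter screen cells carry the mu-opioid receptor alone and lack TRPC4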); settings: Fluo-4 calcium fluorescence, at 10 µM; stronger effect = higher value
[17] = calcium flux enhancement in mu-opioid HEK293 cells, confirmation, counter-screen for TRPC4 allosteric potentiator project, cell-based, HEK293 mu-opioid receptor line (AID 449724;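 active means calcium signal rise more than 3 SD above the low-dose agonist control mean, in both duplicate plates and the primary screen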); settings: Fluo-4 calcium flux, at 10 µM, compound added before EC20 DAMGO stimulus; stronger effect = higher value

CCN(CC)c1ccc(/C=N/NC(=O)CNC(=O)c2ccccn2)cc1
inactive: outcome [1] | outcome [2] | outcome [3] | outcome [4] | outcome [5] | outcome [6] | outcome [7] | outcome [8] | outcome [9] | outcome [10] | outcome [11] | outcome [12] | outcome [13] | outcome [14] | outcome [15] | outcome [16] | outcome [17]

CSc1ccc(S(=O)(=O)NCC(=O)OCC(=O)N(C)Cc2ccccc2)cc1[N+](=O)[O-]
inactive: outcome [1] | outcome [2] | outcome [3] | outcome [4] | outcome [5] | outcome [6] | outcome [7] | outcome [8] | outcome [9] | outcome [10] | outcome [11] | outcome [12] | outcome [13] | outcome [14] | outcome [15] | outcome [16] | outcome [17]

Cc1noc(C)c1COC(=O)[C@@H](NC(=O)c1ccccc1Cl)C(C)C
inactive: outcome [1] | outcome [2] | outcome [3] | outcome [4] | outcome [5] | outcome [6] | outcome [7] | outcome [8] | outcome [9] | outcome [10] | outcome [11] | outcome [12] | outcome [13] | outcome [14] | outcome [15] | outcome [16] | outcome [17]

CC(C)CN(C(=O)COC(=O)CCC(=O)c1ccc(Cl)cc1)c1c(N)n(Cc2ccccc2)c(=O)[nH]c1=O
inactive: outcome [1] | outcome [2] | outcome [3] | outcome [4] | outcome [5] | outcome [6] | outcome [7] | outcome [8] | outcome [9] | outcome [10] | outcome [11] | outcome [12] | outcome [13] | outcome [14] | outcome [15] | outcome [16] | outcome [17]

CCCCCCCCCCOC(=O)Cn1c(COc2ccccc2)[n+](C)c2ccccc21
inactive: outcome [1] | outcome [2] | outcome [3] | outcome [4] | outcome [5] | outcome [6] | outcome [7] | outcome [8] | outcome [9] | outcome [10] | outcome [11] | outcome [12] | outcome [13] | outcome [14] | outcome [15] | outcome [16] | outcome [17]

Cc1cccc(C)c1OCC(=O)N1CC2(C)CC1CC(C)(C)C2 (stereo not given)
inactive: outcome [1] | outcome [2] | outcome [3] | outcome [4] | outcome [5] | outcome [6] | outcome [7] | outcome [8] | outcome [9] | outcome [10] | outcome [11] | outcome [12] | outcome [13] | outcome [14] | outcome [15] | outcome [16] | outcome [17]

COc1cccc(OCc2cc(C(=O)N3CCN(C)C(c4ccccc4)C3)no2)c1 (stereo not given)
inactive: outcome [1] | outcome [2] | outcome [3] | outcome [4] | outcome [5] | outcome [6] | outcome [7] | outcome [8] | outcome [9] | outcome [10] | outcome [11] | outcome [12] | outcome [13] | outcome [14] | outcome [16] | outcome [17]
active: potentiation [15] 16.7%

COc1cc(NC(=O)C(C)Oc2ccccc2)cc(OC)c1 (stereo not given)
inactive: outcome [1] | outcome [2] | outcome [3] | outcome [4] | outcome [5] | outcome [6] | outcome [7] | outcome [8] | outcome [9] | outcome [10] | outcome [11] | outcome [12] | outcome [13] | outcome [14] | outcome [15] | outcome [16] | outcome [17]

COC(=O)C1=C(C)NC2=C(C(=O)c3ccccc32)C1c1ccc(-c2ccc(C(=O)O)cc2)o1 (stereo not given)
inactive: outcome [1] | outcome [2] | outcome [3] | outcome [4] | outcome [5] | outcome [6] | outcome [7] | outcome [8] | outcome [9] | outcome [10] | outcome [11] | outcome [12] | outcome [13] | outcome [14] | outcome [15] | outcome [16]
active: activation [17] 1780%

CCOC(=O)C1=C(N)OC2=C(C(=O)CC(C)(C)C2)C1c1ccc(CC)s1 (stereo not given)
active: potentiation [15] 27.5%
inactive: outcome [1] | outcome [2] | outcome [3] | outcome [4] | outcome [5] | outcome [6] | outcome [7] | outcome [8] | outcome [9] | outcome [10] | outcome [11] | outcome [12] | outcome [13] | outcome [14] | outcome [16] | outcome [17]

O=Cc1c(N2CCCCC2)nc2ccccn2c1=O
inactive: outcome [1] | outcome [2] | outcome [3] | outcome [4] | outcome [5] | outcome [6] | outcome [7] | outcome [8] | outcome [9] | outcome [10] | outcome [11] | outcome [12] | outcome [13] | outcome [14] | outcome [15] | outcome [16] | outcome [17]

CC(C)c1cccc(OCCCCN(C)C)c1
active: potentiation [3] 9% | potentiation [4] 20% | potentiation [15] 16.2%
inactive: outcome [1] | outcome [2] | outcome [5] | outcome [6] | outcome [7] | outcome [8] | outcome [9] | outcome [10] | outcome [11] | outcome [12] | outcome [13] | outcome [14] | outcome [16] | outcome [17]

Cc1cc(C(C)(C)C)cc(S(=O)(=O)Nc2cccc(C(=O)O)c2)c1C
active: potentiation [4] 9% | potentiation [15] 19%
inactive: outcome [1] | outcome [2] | outcome [3] | outcome [5] | outcome [6] | outcome [7] | outcome [8] | outcome [9] | outcome [10] | outcome [11] | outcome [12] | outcome [13] | outcome [14] | outcome [16] | outcome [17]

C/C(=C\c1cccc(Cl)c1Cl)C(=O)c1c(C)cc(C)[nH]c1=O
inactive: outcome [1] | outcome [2] | outcome [3] | outcome [4] | outcome [5] | outcome [6] | outcome [7] | outcome [8] | outcome [9] | outcome [10] | outcome [11] | outcome [12] | outcome [13] | outcome [14] | outcome [16] | outcome [17]
active: potentiation [15] 16.5%

CC[n+]1c(/C=C/c2ccc(OC(C)=O)c(OC)c2)ccc2ccccc21
inactive: outcome [1] | outcome [2] | outcome [3] | outcome [4] | outcome [5] | outcome [6] | outcome [7] | outcome [8] | outcome [9] | outcome [10] | outcome [11] | outcome [12] | outcome [13] | outcome [14] | outcome [15] | outcome [16] | outcome [17]
